Screens as filed in PubChem BioAssay.
Pf growth 48h = inhibits P. falciparum growth in the first generation, 48 h; P. falciparum luciferase growth in erythrocytes, 48 h; 310,000 tested, 5.9% active; Potency, µM (titrated, usually from 28.7 µM), actives largely listed as inhibitors
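Compounds are pin-transferred into medium, infected erythrocytes (2% hematocrit, 0.1% parasitemia final) are added, and plates sit one parasite generation at 37 C in 5% CO2. Detection reagent is then added and luminescence measured.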
Shiga toxin inh = inhibitors of Shiga toxin in Vero cells; inhibition, % at 38.7 µM; Vero cells, Shiga toxin protein synthesis inhibition reporter; 290,000 tested, 9.2% active; in the data active = inhibition mostly above about 28%, no sharp cut-off; inactive = mostly below about 43%
CHX counter = affects cycloheximide protein synthesis inhibition readout, counter-screen. cell reporter, cycloheximide protein synthesis inhibition counterscreen. max response, %. 300,000 tested, 12% active. AID 2314; in the data active = max response mostly above about 13%, no sharp cut-off; inactive = mostly below about 14%; also: read at 38.3 µM for the half of the compounds with a filed dose
HCMV antiviral = human cytomegalovirus inhibition; HFF cells, HCMV-luciferase reporter, 72 h; hits give low values; activity change, negative = inhibition, % at 57.5 µM; 410,000 tested, 4.5% active; in the data active = activity change below about -60%; inconclusive = no clear call, values can overlap the other calls; inactive = above about -39%
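Inhibition of viral replication was scored as loss of reporter luminescence in HFFs infected with HCMV-luciferase (MOI 1 PFU/cell) for 72 h; compounds tested at 2 doses, normalized to buffer and Salinomycin controls.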
Pf growth 96h = P. falciparum growth inhibition at 96 hours | P. falciparum luciferase reporter growth, 96 h | Potency, µM (doses to about 28.7 µM), hits mostly inhibitors | 320,000 tested, 6.9% active
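Cell-based qHTS: luciferase-tagged P. falciparum in erythrocytes (2% hematocrit, 0.05% parasitemia final) incubated with compounds for 96 hours, 37 C, 5% CO2; luciferase detection reagent then added and luminescence measured.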
Large screens that a line does not name were inactive. Most compounds without a hit are left out; they make up all but 20% or so of the library. Unless noted, calls follow the shape of the dose curve; as a rule, active = well fitted inhibition curve with a large enough effect; inconclusive = small, poorly fitted or top-dose-only effect, or another doubt; inactive = no such curve, though single readings can be large or run the other way.

CCN(C(=O)CSc1nnc(C(C)N(C)C)n1-c1ccc(F)cc1)C1CCS(=O)(=O)C1 (stereo not given)	none (no result: Shiga toxin inh, CHX counter)
O=C(CCc1nnc2ccc(N3CCCCC3)nn12)NCC1CCN(Cc2ccc(F)cc2)CC1	Pf growth 48h inconclusive, Pf growth 96h 10.4µM
COc1ccc(C2c3ccc4ccccc4c3Oc3ncn(CCCO)c(=N)c32)cc1OC (stereo not given)	Pf growth 48h inconclusive, Pf growth 96h 1.9µM
CCOc1ccc(-c2nonc2NC(=O)c2oc3ccc(Cl)cc3c2C)cc1	none (no result: Pf growth 48h, Shiga toxin inh, CHX counter, Pf growth 96h)
COc1ccc(CCNC(=O)C2CCN(S(=O)(=O)c3cnc[nH]3)CC2)cc1OC	Pf growth 96h inconclusive
O=C(Nc1nc(-c2ccccn2)cs1)C1CC1	Pf growth 48h inconclusive, Shiga toxin inh 42.5, CHX counter 31.5, Pf growth 96h inconclusive
COc1ccccc1OCC(=O)Nc1nnc(-c2ccco2)s1	CHX counter 47
COc1ccc(CC(=O)N/N=C/C=C/c2ccc3c(c2)OCO3)cc1OC	none
COc1ccc(N=N/C(=C\O)C(=O)c2ccco2)cc1	Shiga toxin inh 84, CHX counter 40
Cc1ccc2cc(-c3noc(C4CCCCC4)n3)c(=O)[nH]c2c1	none
COc1ccccc1-n1c(SCC(N)=O)nnc1-c1ccccc1	Pf growth 96h 1.7µM
COc1cccc(-c2cc(C(=O)NCc3ccc(F)cc3)no2)c1	none (no result: Pf growth 48h, Shiga toxin inh, CHX counter, Pf growth 96h)
Cc1ccc(-n2cc(CN3CCC(CO)(Cc4ccccc4)CC3)cn2)cc1	Pf growth 48h inconclusive, HCMV antiviral inconclusive
N#Cc1ccc(-c2ccccc2)nc1SCC(=O)c1cc2ccccc2oc1=O	Pf growth 48h 9.3µM, Pf growth 96h inconclusive
Cc1ccccc1NCC(=O)N=Nc1c(O)[nH]c2ccc([N+](=O)[O-])cc12	Pf growth 48h inconclusive, HCMV antiviral -83.1, Pf growth 96h inconclusive
COc1ccc(C2c3c(ncn(Cc4ccco4)c3=N)Oc3ccc4ccccc4c32)cc1 (stereo not given)	Pf growth 48h inconclusive, Pf growth 96h inconclusive
CC(C)CCN(CCC(C)C)CC(O)Cn1c2ccccc2c(=O)c2ccccc21 (stereo not given)	Pf growth 48h 1.65µM, Pf growth 96h inconclusive
Cc1cc(N=Cc2c(O)n(-c3ccc(C)c(C)c3)c(=O)c3ccccc23)no1	Pf growth 48h inconclusive, HCMV antiviral -64, Pf growth 96h inconclusive
Cc1ccccc1NC(=O)c1nc(-c2ccncc2)no1	none (no result: Pf growth 48h, Shiga toxin inh, CHX counter, Pf growth 96h)
CCOCCCn1c(SCC(=O)Nc2ccc(F)cc2)nc2c(sc3ccccc32)c1=O	none (no result: Pf growth 48h, Shiga toxin inh, CHX counter, Pf growth 96h)
CCc1ccc(CNCCc2c[nH]c3ccccc23)cc1	Pf growth 96h 7.4µM
Cn1c(C(=O)NCCCN2CCN(c3ccccc3F)CC2)cc2c(=O)n(C)c3ccccc3c21	Pf growth 96h 9.3µM (no result: Pf growth 48h)
CCOCOCc1cc(OC(C)C)ccc1N1C(=O)C[C@@H](C(=O)OC)[C@H]1c1ccc(OC(C)C)c(OC)c1	none (no result: Pf growth 48h, Shiga toxin inh, CHX counter, Pf growth 96h)
O=C(Nc1ccc2oc(-c3ccccc3)nc2c1)c1cccs1	Shiga toxin inh 67, CHX counter 55
COc1ccc(OC)c(-n2c(SCC(N)=O)nnc2-c2c[nH]c3ccccc23)c1	Pf growth 96h 5.2µM (no result: Pf growth 48h)
CCN(Cc1ccccc1)S(=O)(=O)c1ccc(C(=O)N(CCCN(C)C)c2nc3ccc(F)cc3s2)cc1	HCMV antiviral -80
CC(Nc1oc(-c2ccc(COc3ccc(Cl)cc3)o2)nc1C#N)c1ccccc1 (stereo not given)	HCMV antiviral -74 (no result: Pf growth 48h, Shiga toxin inh, CHX counter, Pf growth 96h)
Cn1c(CNc2ccccc2O)nc2ccccc21	Shiga toxin inh 76, CHX counter 23, Pf growth 96h 9.3µM (no result: Pf growth 48h)
COc1ccc(NC(=O)CN(C)S(=O)(=O)c2ccc3[nH]c(=O)oc3c2)cc1	none
Nc1c(-c2ccc(Cl)cc2)cnc2c(-c3ccccc3)cnn12	Shiga toxin inh 89, CHX counter 36
CCC(=O)Oc1ccc(C(=O)Nc2ccc3c(c2)OCO3)cc1	Shiga toxin inh 107.5, CHX counter 46.4, HCMV antiviral -102.8
CCc1ccc2[nH]c(=O)c(C3C(C#N)=C(N)Oc4c3ccc3cccnc43)cc2c1 (stereo not given)	Pf growth 48h inconclusive, Pf growth 96h inconclusive
O=C1CC(c2ccccc2)c2c(n3ncnc3[nH]c2=O)N1 (stereo not given)	none (no result: Pf growth 48h, Shiga toxin inh, CHX counter, Pf growth 96h)
CCC(=O)NC1OC(CO)C(O)C(O)C1O (stereo not given)	none
Cc1c(C(=O)N/N=C/c2ccc(Cl)cc2)[nH]c2ccc(Cl)cc12	HCMV antiviral -89.4, Pf growth 96h inconclusive
CCCCCCNC(=O)N[C@H](Cc1ccc(O)cc1)C(=O)NCCC[C@H]1CN2C(=NC[C@H]2CCC)N1CC1CCC1	Pf growth 48h 7.4µM, Pf growth 96h 2.9µM (no result: HCMV antiviral)
CCCCn1c(CN2CCN(c3ccccc3)CC2)nc2c1c(=O)n(C)c(=O)n2C	Pf growth 48h inconclusive, Pf growth 96h inconclusive (no result: HCMV antiviral)
O=C(/C=C/c1cccc(F)c1)NNC(=O)c1ccncc1	none (no result: Shiga toxin inh, CHX counter)
